# Results published in PubChem BioAssay (NCATS).
# Results filed as inconclusive are left out. Where a call stands in place of a potency, no number is given. Active and inactive are the calls of the source. Unless noted, calls follow the shape of the dose curve; as a rule, active = well fitted curve in the direction sought with a large enough effect; inconclusive = small, poorly fitted or top-dose-only effect, or another doubt; inactive = no such curve, though single readings can be large; an effect the other way counts as inactive or inconclusive.
# What was measured:
# [1] = Cytometric Cell-Based qHTS for Inhibitors of the mTORC1 Signaling Pathway in MEF (Tsc2-/-, p53-/-) Cells (AID 2660); conditions: mTORC1 pathway cytometry; series mostly up to 38.3 µM;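 also: Tsc2 and p53 null MEFs carrying empty vector with compound for 24 h; percent of cells above a phospho-rpS6 to PI ratio cutoff in each well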
# Outline: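 Immunofluorescence qHTS of rpS6 Ser235/236 phosphorylation: MEFs (Tsc2-/-, p53-/-) treated 24 h, 37 C, in DMEM + 10% FBS. Alexa-488 signal normalized to PI count, referenced to rapamycin (7.5 nM) and DMSO; PI cell number recorded for viability.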
# [2] = High Content Imaging Cell-Based qHTS for Inhibitors of the mTORC1 Signaling Pathway in MEF (Tsc2-/-, p53-/-) Cells (AID 2666); conditions: series mostly up to 38.3 µM;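 also: percent of cells scored positive for phospho-rpS6 Ser235/236 immunostaining by imaging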
# Outline: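 Inhibition of rpS6 phosphorylation is measured by immunofluorescence imaging in empty-vector Tsc2-/-, p53-/- mouse embryonic fibroblasts after 24 hrs compound exposure at 37 degree Celsius. Results are reported as % positive cells per well.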
# [3] = High Content Imaging Cell-Based qHTS for Inhibitors of the mTORC1 Signaling Pathway in MEF Cells (AID 2667); conditions: series mostly up to 38.3 µM; also: potency is read from the fitted curve at half-maximal effect
# Outline: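 Fixed-cell imaging of phospho-S6 (Ser235/236, Alexa-488) after 24 hrs of compound treatment at 37 degree Celsius. Signal was normalized to Hoechst, and thresholds from the highest and lowest wells split cells into % active versus % non-active.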
# [4] = Cytometry Cell-Based qHTS for Inhibitors of the mTORC1 Signaling Pathway in MEF cells (AID 2668); conditions: mTORC1 pathway readout; series mostly up to 38.3 µM;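 also: Tsc2-/- p53-/- mouse embryonic fibroblasts stably re-expressing wild-type Tsc2; percent cells positive for phospho-rpS6 Ser235/236 relative to propidium iodide stain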
# Outline: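 Read-out: phospho-rpS6 Ser235/236 immunofluorescence normalized to propidium iodide intensity, scored as % active cells against a rapamycin (7.5 nM) threshold. Cells: Tsc2-/-, p53-/- MEFs stably expressing WT Tsc2, compound-treated 24 hrs at 37 degree Celsius.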
# [5] = target: Ubiquitin carboxyl-terminal hydrolase 2 (Homo sapiens) (UniProt O75604); assay: qHTS Validation Assay for Inhibitors of Ubiquitin-specific Protease USP2a Using CHOP2 as the Reporter (AID 463106); conditions: USP2a cleavage of CHOP2 reporter, enzymatic; series mostly up to 38.3 µM
# Outline: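 Inhibition is expressed relative to NEM as the full-inhibition control, with concentration-response curves classed by fit quality, magnitude and activity. Enzyme (USP2 core, 10nM) meets 25nM Ub-CHOP2 after compound preincubation; readings are taken at 60min.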
# [6] = target: DNA polymerase III PolC-type (Bacillus subtilis (strain 168)) (UniProt P13267); assay: qHTS Validation Assay for the Inhibitors of DNA Replication in Gram-Positive Bacteria (AID 485295); conditions: Gram-positive bacterial DNA replication assay; series mostly up to 57.1 µM;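 also: reconstituted holoenzyme with PolC plus beta clamp SSB and primase; PicoGreen fluorescence of double-stranded DNA made on primed circular M13 template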
# Outline: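 PicoGreen fluorescence (ex 480–485/em 535–540 nm) reports dsDNA synthesized on ssM13Gori template with dNTPs/NTPs. Enzyme: holoenzyme rebuilt from purified PolC, beta subunit, SSB and primase. Compound preincubated before substrate addition; RT throughout.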
# [7] = target: Tumor susceptibility gene 101 protein (Homo sapiens) (UniProt Q99816); assay: qHTS Validation Assay for Iinhibitors of HIV-1 Budding by Blocking the Interaction of PTAP/TSG101 (AID 485342; calls by dose curve); conditions: TSG101-PTAP binding, fluorescence polarization, 4-point titration; series mostly up to 115 µM
# Outline: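 FP read-out: FITC-PTAP peptide, 50 nM final, binding Tsg101 binding domain, 10 uM final; 20 min r.t.; 10 mM HEPES pH 7.5, 0.15 M NaCl, 0.01% Tween 20, 3 mM EDTA, 0.1 mM TCEP.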
# [8] = qHTS Validation Assay to Find Inhibitors of Chronic Active B-Cell Receptor Signaling (AID 485345; active = well fitted curve in the direction sought with a large enough effect in the main read-out, with a control signal flat, not every such curve was filed as active); conditions: ABC-DLBCL cells, chronic BCR signaling reporter, CBG luciferase; series mostly up to 46.1 µM
# Outline: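 TMD8 ABC-DLBCL cells with dox-inducible green luciferase–IκBα fusion and red native luciferase; compounds 46 uM–3 nM, 4 h at 37C with doxycycline in 0.5% FBS IMDM. Green/red ratio normalized to basal and 10 uM MG-132.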
# [9] = Validation screen for small molecules that induce DNA re-replication in MCF 10A normal breast cells (AID 463097); conditions: MCF 10A cells, DNA re-replication phenotype imaging; series mostly up to 46.1 µM; also: nearly all actives have a fitted effect of over 60% in size; also: potency is read from the fitted curve at half-maximal effect
# Outline: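 250 MCF 10A cells/well; compound pin-transferred; 48 hr, 37 C, 5% CO2; Hoechst 40 min; imaged 405/500-530 nm. Hits = more high-intensity nuclei.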
# Chain of Ubiquitin carboxyl-terminal hydrolase 2 (Homo sapiens) (O75604 whole entry, looked up): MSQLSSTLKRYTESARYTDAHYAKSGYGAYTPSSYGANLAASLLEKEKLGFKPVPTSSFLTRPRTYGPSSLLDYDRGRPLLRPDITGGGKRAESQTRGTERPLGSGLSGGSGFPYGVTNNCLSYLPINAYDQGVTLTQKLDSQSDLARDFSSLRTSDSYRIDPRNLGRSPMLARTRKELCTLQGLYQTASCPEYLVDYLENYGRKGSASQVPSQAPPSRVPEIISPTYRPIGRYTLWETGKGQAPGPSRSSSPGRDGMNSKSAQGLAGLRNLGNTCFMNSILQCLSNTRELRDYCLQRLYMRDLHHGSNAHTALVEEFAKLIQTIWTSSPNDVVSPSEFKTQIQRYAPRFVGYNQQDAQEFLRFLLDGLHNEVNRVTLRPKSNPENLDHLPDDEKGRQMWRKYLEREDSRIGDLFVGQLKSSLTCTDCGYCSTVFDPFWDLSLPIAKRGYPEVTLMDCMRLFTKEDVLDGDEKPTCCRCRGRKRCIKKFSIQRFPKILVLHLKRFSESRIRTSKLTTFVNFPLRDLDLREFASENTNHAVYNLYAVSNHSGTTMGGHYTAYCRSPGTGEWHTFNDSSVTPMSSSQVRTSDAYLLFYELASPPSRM
# Chain of Tumor susceptibility gene 101 protein (Homo sapiens) (Q99816 whole entry, looked up, the tested form may be a part): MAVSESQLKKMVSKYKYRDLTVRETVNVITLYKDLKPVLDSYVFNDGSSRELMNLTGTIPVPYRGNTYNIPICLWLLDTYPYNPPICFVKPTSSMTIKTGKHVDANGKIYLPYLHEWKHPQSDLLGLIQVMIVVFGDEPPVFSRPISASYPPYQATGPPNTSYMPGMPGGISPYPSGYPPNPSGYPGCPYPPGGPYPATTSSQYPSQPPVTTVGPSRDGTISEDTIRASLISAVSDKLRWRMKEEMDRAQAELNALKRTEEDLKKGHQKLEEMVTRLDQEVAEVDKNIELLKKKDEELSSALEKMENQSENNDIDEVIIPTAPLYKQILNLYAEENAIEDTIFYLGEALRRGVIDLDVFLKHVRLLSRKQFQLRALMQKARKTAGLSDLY
# Chain of DNA polymerase III PolC-type (Bacillus subtilis (strain 168)) (P13267 whole entry, looked up): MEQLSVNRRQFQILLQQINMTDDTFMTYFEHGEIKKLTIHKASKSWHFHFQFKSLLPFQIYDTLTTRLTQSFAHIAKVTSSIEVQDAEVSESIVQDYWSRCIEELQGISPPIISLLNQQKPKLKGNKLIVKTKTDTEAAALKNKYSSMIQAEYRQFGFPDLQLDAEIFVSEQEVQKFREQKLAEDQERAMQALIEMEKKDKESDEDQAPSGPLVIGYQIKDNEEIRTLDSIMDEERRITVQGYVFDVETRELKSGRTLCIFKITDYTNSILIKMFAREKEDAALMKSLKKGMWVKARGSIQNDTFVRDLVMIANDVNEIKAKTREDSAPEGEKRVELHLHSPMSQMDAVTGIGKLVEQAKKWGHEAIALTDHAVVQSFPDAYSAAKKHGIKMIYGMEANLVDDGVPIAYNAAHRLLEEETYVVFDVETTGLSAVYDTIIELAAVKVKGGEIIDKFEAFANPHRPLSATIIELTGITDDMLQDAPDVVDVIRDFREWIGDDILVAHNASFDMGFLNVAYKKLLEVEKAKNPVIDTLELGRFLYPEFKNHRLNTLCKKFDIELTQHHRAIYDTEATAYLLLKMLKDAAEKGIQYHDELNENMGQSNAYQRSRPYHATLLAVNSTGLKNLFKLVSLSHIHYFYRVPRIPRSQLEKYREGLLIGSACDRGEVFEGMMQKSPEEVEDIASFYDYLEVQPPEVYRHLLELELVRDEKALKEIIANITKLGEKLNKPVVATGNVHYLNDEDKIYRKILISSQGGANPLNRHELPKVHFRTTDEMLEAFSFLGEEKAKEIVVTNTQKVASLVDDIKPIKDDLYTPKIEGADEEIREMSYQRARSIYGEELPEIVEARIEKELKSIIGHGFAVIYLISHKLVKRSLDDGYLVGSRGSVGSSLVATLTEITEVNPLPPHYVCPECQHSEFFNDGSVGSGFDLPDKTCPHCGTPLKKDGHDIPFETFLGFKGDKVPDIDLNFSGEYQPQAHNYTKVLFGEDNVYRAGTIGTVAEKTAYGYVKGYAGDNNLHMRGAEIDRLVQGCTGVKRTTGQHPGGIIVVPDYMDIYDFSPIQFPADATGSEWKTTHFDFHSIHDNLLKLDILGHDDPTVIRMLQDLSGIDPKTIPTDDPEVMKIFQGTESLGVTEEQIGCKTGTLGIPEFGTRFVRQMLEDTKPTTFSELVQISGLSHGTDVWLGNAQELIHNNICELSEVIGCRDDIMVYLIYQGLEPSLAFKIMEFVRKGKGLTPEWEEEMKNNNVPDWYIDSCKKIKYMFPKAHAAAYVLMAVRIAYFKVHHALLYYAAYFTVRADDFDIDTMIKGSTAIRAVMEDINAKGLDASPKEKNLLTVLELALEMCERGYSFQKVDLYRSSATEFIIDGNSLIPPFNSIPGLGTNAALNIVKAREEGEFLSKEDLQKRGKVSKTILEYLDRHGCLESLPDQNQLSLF
SMILES,outcome [1],Potency [2],Potency [3],Potency [4],Potency [5],Potency [6],outcome [7],outcome [8],Potency [9]
CN1Cc2sccc2C(c2ccc(O)c(O)c2)C1 (stereo not drawn),inactive,inactive,inactive,inactive,inactive,inactive,inactive,inactive,–
Nc1nc2c(nc(Br)n2C2OC3COP(=O)(O)O[C@@H]3C2O)c(=O)[nH]1 (stereo partly drawn),inactive,inactive,inactive,inactive,inactive,inactive,–,inactive,–
O=C(O)CCC(=O)N1CCCC1C(=O)O (stereo not drawn),inactive,inactive,inactive,inactive,inactive,inactive,inactive,inactive,–
Nc1nc2c(cnn2CCc2ccccc2)c2nc(-c3ccco3)nn12,inactive,inactive,inactive,inactive,inactive,inactive,inactive,–,–
NCC(O)C1CCCCCCC1 (stereo not drawn),inactive,inactive,inactive,inactive,inactive,inactive,inactive,inactive,–
C[C@H](NC(=O)/C(C#N)=C/c1ccc(O)c(O)c1)c1ccccc1,inactive,inactive,inactive,inactive,inactive,inactive,inactive,inactive,–
NC1(C(=O)O)CCCCC1,inactive,inactive,inactive,inactive,inactive,inactive,inactive,inactive,–
CCCn1c(=O)c2[nH]c(-c3ccc(S(=O)(=O)O)cc3)nc2n(CCC)c1=O,inactive,inactive,inactive,–,inactive,inactive,inactive,–,inactive
NC(=O)CNCCC(c1ccccc1)c1ccccc1,inactive,inactive,inactive,–,inactive,inactive,inactive,inactive,inactive
C/C(=C\c1ccc(C(=O)O)cc1)c1ccc2c(c1)C(C)(C)CCC2(C)C,inactive,inactive,inactive,–,–,inactive,inactive,–,11.2 µM (active)
C=CCn1c(=O)c2c(nc(-c3ccc(S(=O)(=O)O)cc3)n2C)n(C)c1=O,inactive,inactive,inactive,–,inactive,inactive,inactive,inactive,inactive
CC(N)(Cc1ccc(O)c(O)c1)C(=O)O (stereo not drawn),inactive,inactive,inactive,–,inactive,inactive,inactive,inactive,inactive
CCC1(O)CC2CN(CCc3c([nH]c4ccccc34)[C@@](C(=O)OC)(c3cc4c(cc3OC)N(C=O)C3[C@]45CCN4CC=C[C@@](CC)([C@@H](OC(C)=O)[C@]3(O)C(=O)OC)[C@H]45)C2)C1 (stereo partly drawn),inactive,inactive,inactive,–,inactive,inactive,–,–,0.0447 µM (active)
CC1C(=O)N(C)C(=O)c2nc[nH]c21 (stereo not drawn),inactive,inactive,inactive,–,inactive,inactive,inactive,–,inactive
N#C/C(=C\c1ccc(O)c(O)c1)C(=O)NCCCNC(=O)/C(C#N)=C/c1ccc(O)c(O)c1,inactive,inactive,inactive,–,inactive,–,inactive,–,inactive
Nc1ccc2c3c(cccc13)C(=O)NC2=O,inactive,inactive,inactive,–,–,inactive,–,–,inactive
CN(C)C(=O)/N=N/C(=O)N(C)C,inactive,inactive,inactive,–,inactive,inactive,inactive,inactive,inactive
NC(Cc1cccc(-c2ccccc2CP(=O)(O)O)c1)C(=O)O (stereo not drawn),inactive,inactive,inactive,–,inactive,inactive,–,inactive,inactive
NCCNS(=O)(=O)c1cccc2c(Cl)cccc12,inactive,inactive,16.5 µM (active),–,inactive,inactive,inactive,–,inactive
[N-]=[N+]=Nc1ccc(C(=O)CSC[C@H](NC(=O)CC[C@H](N)C(=O)O)C(=O)NCC(=O)O)cc1,inactive,inactive,inactive,inactive,–,–,inactive,inactive,–
COc1ccc2c(c1)CCC1C2CC[C@@]2(C)C1CC[C@@H]2NCCCCCCN1C(=O)C=CC1=O (stereo partly drawn),inactive,inactive,inactive,–,inactive,inactive,inactive,inactive,inactive
CC[C@H](NC(=O)c1c(C)c(-c2ccccc2)nc2ccccc12)c1ccccc1,inactive,inactive,inactive,–,inactive,inactive,inactive,inactive,inactive
CN1CCc2cc(Cl)c(O)cc2[C@@H](c2ccccc2)C1,inactive,inactive,inactive,inactive,inactive,–,inactive,–,–
CCCCCCCCCCC/C=C\C(C)(C)/C=C\CCCC(=O)O,inactive,inactive,inactive,inactive,–,inactive,–,inactive,–
CCCCCCC(=O)OC1CC(C)(C)NC(C)(C)C1,inactive,inactive,inactive,inactive,inactive,–,inactive,inactive,–
COc1ccc2c(c1)c(CC(=O)O)c(C)n2Cc1ccc(Cl)cc1,inactive,inactive,inactive,–,inactive,inactive,inactive,inactive,inactive
Nc1ncnc2c1c(-c1ccc(Oc3ccccc3)cc1)cn2C1CCCC1,inactive,inactive,inactive,–,inactive,inactive,inactive,–,3.16 µM (active)
